The source of these data is paper PMC7862700, “An all-to-all approach to the identification of sequence-specific readers for epigenetic DNA modifications on cytosine”.

Common to all, as to assay: DAPPL (digital affinity profiling via proximity ligation, sequencing); 10 mM Tris-HCl pH 7.5, 50 mM NaCl, 1 mM DTT, 4% glycerol, room temperature, 30 min; GST-TFs on glutathione beads, 16-mer random dsDNA library, 0.1% formaldehyde crosslink after washing; high values mean tight binding
In one test the target is T1, FLI1 (Homo sapiens, UniProt Q01543 1-452).
T1 sequence: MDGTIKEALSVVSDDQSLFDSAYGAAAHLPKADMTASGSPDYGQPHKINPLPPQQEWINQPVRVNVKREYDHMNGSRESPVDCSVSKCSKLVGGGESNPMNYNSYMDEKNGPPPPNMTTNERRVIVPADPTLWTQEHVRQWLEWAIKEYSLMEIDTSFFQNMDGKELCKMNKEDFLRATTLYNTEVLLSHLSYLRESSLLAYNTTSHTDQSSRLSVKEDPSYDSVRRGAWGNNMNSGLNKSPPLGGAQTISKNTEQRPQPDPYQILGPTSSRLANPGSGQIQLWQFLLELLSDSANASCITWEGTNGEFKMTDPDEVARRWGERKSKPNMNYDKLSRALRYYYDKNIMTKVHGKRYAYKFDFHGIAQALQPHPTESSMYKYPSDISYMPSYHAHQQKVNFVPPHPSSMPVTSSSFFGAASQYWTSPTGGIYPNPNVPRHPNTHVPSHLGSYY
The conditions noted are these: protein: recombinant; tags: N-terminal GST; dsDNA, one strand shown. A digest of the protocol:
(§1)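 After expression in yeast as GST fusions, human transcription factors were bound to glutathione beads, DNA-barcoded and mixed with a tag-only sample. The pools were incubated with 200 nmole of a 16-mer random double-stranded DNA library in Tris/NaCl/DTT/glycerol buffer (30 min, room temperature), washed and crosslinked with 0.1% formaldehyde. Proximity ligation with BsaI/T4 ligase ran for 1 h at 37 °C, before PCR amplification and sequencing on an Illumina NextSeq500. Binding signal is a hexamer's read frequency for a factor divided by its frequency for the tag-only sample.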

The next test has as its target T2, ELK1 (Homo sapiens, UniProt P19419 1-428).
T2 sequence: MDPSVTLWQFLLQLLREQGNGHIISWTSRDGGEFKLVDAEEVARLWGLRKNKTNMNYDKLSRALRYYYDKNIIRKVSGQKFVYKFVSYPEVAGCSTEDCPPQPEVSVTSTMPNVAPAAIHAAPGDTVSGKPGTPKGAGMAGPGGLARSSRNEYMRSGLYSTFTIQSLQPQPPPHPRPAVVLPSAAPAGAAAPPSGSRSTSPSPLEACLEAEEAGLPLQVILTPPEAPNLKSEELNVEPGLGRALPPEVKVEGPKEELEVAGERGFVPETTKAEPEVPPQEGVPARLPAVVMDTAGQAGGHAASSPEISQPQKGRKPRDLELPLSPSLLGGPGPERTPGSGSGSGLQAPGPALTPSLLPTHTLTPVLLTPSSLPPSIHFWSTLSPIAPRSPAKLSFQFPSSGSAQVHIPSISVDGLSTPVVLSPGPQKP
The conditions noted are these: protein: recombinant; tags: N-terminal GST; dsDNA, one strand shown. In outline:
as §1

The target in another test is T3, GABPA (Homo sapiens, UniProt Q06546 1-454).
T3 sequence: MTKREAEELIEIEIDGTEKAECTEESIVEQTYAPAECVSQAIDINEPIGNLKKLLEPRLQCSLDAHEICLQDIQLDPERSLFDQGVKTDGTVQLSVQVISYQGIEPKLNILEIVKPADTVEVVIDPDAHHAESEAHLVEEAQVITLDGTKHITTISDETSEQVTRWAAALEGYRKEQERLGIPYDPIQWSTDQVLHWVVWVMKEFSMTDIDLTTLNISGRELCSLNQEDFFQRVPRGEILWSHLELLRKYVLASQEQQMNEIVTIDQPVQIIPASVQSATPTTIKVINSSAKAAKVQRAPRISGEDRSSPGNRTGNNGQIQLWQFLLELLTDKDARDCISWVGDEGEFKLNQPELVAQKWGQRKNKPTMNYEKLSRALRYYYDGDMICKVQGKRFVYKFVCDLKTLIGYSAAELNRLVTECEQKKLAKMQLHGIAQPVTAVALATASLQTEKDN
Conditions: protein: recombinant; tags: N-terminal GST; dsDNA, one strand shown. A digest of the protocol:
as §1

The target of the next test is T4, ERG (Homo sapiens, UniProt P11308 1-479).
T4 sequence: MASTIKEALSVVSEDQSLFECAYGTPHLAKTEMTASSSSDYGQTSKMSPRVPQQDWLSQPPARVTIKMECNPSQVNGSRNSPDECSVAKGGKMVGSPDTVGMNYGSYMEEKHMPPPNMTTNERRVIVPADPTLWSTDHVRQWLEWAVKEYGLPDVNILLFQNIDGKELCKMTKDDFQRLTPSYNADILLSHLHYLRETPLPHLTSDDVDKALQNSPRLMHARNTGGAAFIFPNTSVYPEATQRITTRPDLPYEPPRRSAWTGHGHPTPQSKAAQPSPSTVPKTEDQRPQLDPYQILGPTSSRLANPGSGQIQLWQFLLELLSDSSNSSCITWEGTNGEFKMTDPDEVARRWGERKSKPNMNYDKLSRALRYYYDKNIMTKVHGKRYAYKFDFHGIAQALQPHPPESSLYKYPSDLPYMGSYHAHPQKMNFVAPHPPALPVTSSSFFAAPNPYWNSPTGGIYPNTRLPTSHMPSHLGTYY
The conditions noted are these: protein: recombinant; tags: N-terminal GST; dsDNA, one strand shown. In outline:
as §1

In another test the target is ELF1 (Homo sapiens, UniProt P32519 1-619). The conditions noted are these: protein: recombinant; tags: N-terminal GST; dsDNA, one strand shown. In outline:
as §1

In the next test the target is T5, EHF (Homo sapiens, UniProt Q9NZC4 1-300).
T5 sequence: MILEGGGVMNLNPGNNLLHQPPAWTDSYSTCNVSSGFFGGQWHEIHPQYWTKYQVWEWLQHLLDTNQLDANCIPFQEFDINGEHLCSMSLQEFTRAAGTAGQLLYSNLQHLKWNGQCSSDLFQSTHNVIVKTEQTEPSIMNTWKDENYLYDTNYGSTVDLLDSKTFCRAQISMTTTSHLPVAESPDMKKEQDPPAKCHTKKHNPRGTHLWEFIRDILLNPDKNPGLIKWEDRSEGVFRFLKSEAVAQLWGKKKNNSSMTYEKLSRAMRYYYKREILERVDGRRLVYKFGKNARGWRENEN
Conditions: protein: recombinant; tags: N-terminal GST; dsDNA, one strand shown. In outline: as §1

A further test addresses SPI1 (Homo sapiens, UniProt P17947 1-270). The conditions noted are these: protein: recombinant; tags: N-terminal GST; dsDNA, one strand shown. A digest of the protocol:
as §1

The next test has as its target SPIB (Homo sapiens, UniProt Q01892 1-262). Conditions: protein: recombinant; tags: N-terminal GST; dsDNA, one strand shown. In outline: as §1
In the next test the target is T6, ELK3 (Homo sapiens, UniProt P41970 1-407).
T6 sequence: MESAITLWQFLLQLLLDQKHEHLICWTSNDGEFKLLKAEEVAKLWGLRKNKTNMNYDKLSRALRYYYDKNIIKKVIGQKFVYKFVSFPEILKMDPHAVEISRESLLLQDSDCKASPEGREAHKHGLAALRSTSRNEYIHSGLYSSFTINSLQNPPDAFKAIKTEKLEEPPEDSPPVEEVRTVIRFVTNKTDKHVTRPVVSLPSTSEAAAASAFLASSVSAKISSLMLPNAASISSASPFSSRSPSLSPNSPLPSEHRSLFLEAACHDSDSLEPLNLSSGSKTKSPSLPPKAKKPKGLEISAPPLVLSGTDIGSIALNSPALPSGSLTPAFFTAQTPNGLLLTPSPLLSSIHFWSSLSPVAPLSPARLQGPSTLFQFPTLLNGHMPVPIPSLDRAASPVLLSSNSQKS
Conditions: protein: recombinant; tags: N-terminal GST; dsDNA, one strand shown. A digest of the protocol:
as §1

In another test the target is T7, FEV (Homo sapiens, UniProt Q99581 1-238).
T7 sequence: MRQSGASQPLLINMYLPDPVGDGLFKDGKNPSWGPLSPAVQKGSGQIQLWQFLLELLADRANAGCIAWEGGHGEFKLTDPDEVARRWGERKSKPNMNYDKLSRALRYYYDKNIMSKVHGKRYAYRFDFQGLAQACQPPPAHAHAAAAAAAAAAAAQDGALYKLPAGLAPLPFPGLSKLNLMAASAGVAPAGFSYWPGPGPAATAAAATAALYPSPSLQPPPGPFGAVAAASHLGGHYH
The conditions noted are these: protein: recombinant; tags: N-terminal GST; dsDNA, one strand shown. A digest of the protocol: as §1

The target of another test is ETV5 (Homo sapiens, UniProt P41161 1-510). Conditions: protein: recombinant; tags: N-terminal GST; dsDNA, one strand shown. A digest of the protocol: as §1
The target in another test is HSF1 (Homo sapiens, UniProt Q00613 1-529). The conditions noted are these: protein: recombinant; tags: N-terminal GST; chain copies: 3; dsDNA, one strand shown. In outline:
as §1

For another test, the target named is T8, SPIC (Homo sapiens, UniProt Q8N5J4 1-248).
T8 sequence: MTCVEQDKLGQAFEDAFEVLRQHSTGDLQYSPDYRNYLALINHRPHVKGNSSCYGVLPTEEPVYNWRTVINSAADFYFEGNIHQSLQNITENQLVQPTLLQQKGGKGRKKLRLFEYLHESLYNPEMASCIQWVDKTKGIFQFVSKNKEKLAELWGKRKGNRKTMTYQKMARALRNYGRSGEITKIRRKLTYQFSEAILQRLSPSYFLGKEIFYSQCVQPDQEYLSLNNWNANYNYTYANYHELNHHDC
Conditions: protein: recombinant; tags: N-terminal GST; dsDNA, one strand shown. A digest of the protocol: as §1

Another test concerns the target ELF4 (Homo sapiens, UniProt Q99607 1-663). The conditions noted are these: protein: recombinant; tags: N-terminal GST; dsDNA, one strand shown. In outline:
as §1

The target in the next test is T9, ELK4 (Homo sapiens, UniProt P28324-2 1-405).
T9 sequence: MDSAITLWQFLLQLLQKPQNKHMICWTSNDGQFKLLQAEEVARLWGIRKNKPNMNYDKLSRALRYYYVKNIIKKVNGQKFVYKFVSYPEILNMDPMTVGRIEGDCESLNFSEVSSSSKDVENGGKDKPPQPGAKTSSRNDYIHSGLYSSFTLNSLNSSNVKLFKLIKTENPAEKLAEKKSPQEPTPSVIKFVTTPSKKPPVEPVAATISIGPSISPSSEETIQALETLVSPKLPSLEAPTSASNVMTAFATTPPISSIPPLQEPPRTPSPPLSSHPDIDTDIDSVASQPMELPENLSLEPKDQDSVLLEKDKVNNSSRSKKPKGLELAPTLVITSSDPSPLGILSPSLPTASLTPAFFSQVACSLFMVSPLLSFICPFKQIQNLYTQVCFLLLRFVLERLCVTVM
The conditions noted are these: protein: recombinant; tags: N-terminal GST; dsDNA, one strand shown. A digest of the protocol:
as §1

A further test has as its target T10, ETV2 (Homo sapiens, UniProt O00321 1-342).
T10 sequence: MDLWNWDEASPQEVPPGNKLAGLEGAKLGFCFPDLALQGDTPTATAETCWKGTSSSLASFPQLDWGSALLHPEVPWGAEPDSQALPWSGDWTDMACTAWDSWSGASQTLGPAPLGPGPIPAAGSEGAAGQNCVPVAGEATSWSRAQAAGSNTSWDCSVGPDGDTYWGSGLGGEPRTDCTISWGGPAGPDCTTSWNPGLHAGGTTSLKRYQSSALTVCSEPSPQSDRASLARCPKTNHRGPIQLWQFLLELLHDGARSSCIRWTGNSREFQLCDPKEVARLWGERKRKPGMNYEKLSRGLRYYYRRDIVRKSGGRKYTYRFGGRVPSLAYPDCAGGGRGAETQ
Conditions: protein: recombinant; tags: N-terminal GST; dsDNA, one strand shown. In outline:
as §1

For a further test, the target named is T11, ELF3 (Homo sapiens, UniProt P78545 1-371).
T11 sequence: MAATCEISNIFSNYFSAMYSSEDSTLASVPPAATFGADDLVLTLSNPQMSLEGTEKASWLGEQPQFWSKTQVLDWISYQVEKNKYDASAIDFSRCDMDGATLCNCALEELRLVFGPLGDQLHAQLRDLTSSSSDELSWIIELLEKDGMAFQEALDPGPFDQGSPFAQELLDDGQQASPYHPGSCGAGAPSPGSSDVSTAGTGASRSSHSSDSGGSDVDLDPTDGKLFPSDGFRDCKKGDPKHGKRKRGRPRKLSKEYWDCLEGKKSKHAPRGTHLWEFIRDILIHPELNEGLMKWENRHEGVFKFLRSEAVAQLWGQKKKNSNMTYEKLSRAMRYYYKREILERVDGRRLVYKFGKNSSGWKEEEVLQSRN
Conditions: protein: recombinant; tags: N-terminal GST; dsDNA, one strand shown. In outline:
as §1

The next test deals with CRX (Homo sapiens, UniProt O43186 1-299). The conditions noted are these: protein: recombinant; tags: N-terminal GST; dsDNA, one strand shown. In outline: as §1
The target of the next test is ETV1 (Homo sapiens, UniProt P50549 1-477). Conditions: protein: recombinant; tags: N-terminal GST; dsDNA, one strand shown. A digest of the protocol:
as §1

CRX, sequence (O43186 whole entry): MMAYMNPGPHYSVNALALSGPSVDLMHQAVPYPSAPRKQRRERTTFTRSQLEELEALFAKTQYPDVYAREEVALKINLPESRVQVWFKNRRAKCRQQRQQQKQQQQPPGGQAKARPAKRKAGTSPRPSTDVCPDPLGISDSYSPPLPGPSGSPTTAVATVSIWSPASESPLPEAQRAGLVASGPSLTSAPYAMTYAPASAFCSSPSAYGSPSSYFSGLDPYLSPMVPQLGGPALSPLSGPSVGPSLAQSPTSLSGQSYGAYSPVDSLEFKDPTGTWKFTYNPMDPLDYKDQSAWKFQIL
SPIB, sequence (Q01892 whole entry): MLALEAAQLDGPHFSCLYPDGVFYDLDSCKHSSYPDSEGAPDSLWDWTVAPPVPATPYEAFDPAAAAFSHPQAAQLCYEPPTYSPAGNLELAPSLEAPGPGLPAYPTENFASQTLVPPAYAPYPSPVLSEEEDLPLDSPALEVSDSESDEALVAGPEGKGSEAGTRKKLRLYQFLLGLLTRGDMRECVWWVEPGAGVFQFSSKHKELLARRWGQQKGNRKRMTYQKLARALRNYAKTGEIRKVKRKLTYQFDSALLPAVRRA
ETV5, sequence (P41161 whole entry): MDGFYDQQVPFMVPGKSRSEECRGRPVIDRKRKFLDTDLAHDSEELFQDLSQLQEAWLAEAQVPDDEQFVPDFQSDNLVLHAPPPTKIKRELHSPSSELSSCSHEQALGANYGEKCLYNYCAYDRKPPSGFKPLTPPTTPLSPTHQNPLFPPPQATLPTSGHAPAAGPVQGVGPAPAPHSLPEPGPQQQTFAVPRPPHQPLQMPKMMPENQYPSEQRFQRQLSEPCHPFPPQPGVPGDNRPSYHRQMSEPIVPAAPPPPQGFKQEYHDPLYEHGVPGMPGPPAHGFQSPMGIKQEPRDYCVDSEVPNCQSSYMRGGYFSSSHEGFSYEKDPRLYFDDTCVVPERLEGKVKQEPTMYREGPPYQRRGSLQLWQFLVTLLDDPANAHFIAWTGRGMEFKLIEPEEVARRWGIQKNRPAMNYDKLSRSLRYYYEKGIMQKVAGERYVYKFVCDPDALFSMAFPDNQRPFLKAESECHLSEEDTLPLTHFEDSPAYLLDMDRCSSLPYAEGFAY
HSF1, sequence (Q00613 whole entry): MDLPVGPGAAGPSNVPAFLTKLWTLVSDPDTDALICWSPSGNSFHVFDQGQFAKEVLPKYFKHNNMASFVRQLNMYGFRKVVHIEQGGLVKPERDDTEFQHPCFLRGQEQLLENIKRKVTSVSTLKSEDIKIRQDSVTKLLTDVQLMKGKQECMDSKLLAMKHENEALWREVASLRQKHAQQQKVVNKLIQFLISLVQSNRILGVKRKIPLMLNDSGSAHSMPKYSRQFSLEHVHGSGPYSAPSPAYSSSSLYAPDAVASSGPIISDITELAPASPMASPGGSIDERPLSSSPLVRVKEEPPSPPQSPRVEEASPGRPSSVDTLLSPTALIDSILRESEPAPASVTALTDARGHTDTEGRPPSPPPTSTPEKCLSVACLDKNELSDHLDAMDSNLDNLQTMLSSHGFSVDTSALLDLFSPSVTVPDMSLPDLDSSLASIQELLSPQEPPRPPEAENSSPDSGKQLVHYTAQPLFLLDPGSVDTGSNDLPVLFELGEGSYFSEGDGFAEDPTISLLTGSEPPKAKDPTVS
ELF1, sequence (P32519 whole entry): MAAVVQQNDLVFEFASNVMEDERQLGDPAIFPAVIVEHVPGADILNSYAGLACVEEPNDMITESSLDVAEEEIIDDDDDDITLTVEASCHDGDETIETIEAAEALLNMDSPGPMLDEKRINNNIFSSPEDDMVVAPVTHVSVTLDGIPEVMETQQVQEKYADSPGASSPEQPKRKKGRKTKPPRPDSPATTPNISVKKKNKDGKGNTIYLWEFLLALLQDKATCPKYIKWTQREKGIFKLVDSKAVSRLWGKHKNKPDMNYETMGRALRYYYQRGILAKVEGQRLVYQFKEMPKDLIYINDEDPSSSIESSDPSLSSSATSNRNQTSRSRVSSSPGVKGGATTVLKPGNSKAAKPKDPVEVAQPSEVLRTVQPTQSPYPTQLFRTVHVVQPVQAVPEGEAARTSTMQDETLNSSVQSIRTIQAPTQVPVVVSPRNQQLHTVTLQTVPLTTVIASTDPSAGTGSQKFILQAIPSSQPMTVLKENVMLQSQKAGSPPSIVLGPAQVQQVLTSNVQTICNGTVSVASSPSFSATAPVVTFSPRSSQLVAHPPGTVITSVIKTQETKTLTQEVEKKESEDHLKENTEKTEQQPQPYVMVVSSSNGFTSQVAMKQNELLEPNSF
ETV1, sequence (P50549 whole entry): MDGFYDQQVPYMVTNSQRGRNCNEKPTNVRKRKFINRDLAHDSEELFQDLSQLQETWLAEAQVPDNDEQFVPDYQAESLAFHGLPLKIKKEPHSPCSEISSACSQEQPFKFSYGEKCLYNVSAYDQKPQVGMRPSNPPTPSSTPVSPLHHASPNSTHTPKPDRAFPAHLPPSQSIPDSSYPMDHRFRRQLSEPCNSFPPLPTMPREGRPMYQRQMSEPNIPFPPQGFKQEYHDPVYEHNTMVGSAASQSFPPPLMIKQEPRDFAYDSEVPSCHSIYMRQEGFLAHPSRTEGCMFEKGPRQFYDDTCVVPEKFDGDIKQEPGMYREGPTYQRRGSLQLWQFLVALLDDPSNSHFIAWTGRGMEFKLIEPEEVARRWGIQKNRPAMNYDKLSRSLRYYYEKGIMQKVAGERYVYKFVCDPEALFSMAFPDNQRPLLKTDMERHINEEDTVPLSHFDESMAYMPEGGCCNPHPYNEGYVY
ELF4, sequence (Q99607 whole entry): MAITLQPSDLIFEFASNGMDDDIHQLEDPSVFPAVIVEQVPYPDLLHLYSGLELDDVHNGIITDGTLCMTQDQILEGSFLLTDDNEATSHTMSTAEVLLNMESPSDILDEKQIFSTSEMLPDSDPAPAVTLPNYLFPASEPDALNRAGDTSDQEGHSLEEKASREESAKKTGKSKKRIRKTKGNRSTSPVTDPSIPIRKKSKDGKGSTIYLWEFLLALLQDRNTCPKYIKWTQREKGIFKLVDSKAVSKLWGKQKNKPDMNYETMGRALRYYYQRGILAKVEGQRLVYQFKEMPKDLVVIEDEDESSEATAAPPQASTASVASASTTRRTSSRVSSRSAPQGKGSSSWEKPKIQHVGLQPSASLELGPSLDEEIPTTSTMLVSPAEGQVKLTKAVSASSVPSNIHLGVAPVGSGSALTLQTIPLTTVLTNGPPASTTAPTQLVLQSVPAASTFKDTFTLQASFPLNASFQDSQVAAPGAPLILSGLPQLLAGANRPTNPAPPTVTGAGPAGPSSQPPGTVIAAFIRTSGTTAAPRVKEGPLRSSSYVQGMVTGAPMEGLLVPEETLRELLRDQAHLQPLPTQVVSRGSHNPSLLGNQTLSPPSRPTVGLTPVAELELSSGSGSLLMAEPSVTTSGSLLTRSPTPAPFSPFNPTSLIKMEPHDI

Take TTGCAA: the binding signal with FLI1 was 1.14 fold enrichment (6-mer frequency, TF over GST control); with ELK1 it was 1.28 fold enrichment (6-mer frequency, TF over GST control); with GABPA, 1.2 fold enrichment (6-mer frequency, TF over GST control); in the test with ERG it was 1.08 fold enrichment (6-mer frequency, TF over GST control); with ELF1, 1.18 fold enrichment (6-mer frequency, TF over GST control); in the test with EHF, 1.2 fold enrichment (6-mer frequency, TF over GST control). For the same sequence, the binding signal is 1.04 fold enrichment (6-mer frequency, TF over GST control) with SPI1; 1.15 fold enrichment (6-mer frequency, TF over GST control) with SPIB; 1.29 fold enrichment (6-mer frequency, TF over GST control) with ELK3; 1.12 fold enrichment (6-mer frequency, TF over GST control) in the test with FEV; 1.17 fold enrichment (6-mer frequency, TF over GST control) with ETV5; 1.07 fold enrichment (6-mer frequency, TF over GST control) with HSF1. Further, the binding signal in the test with SPIC is 1.09 fold enrichment (6-mer frequency, TF over GST control); with ELF4 it was 1.19 fold enrichment (6-mer frequency, TF over GST control); in the test with ELK4, 1.21 fold enrichment (6-mer frequency, TF over GST control); with ETV2, 1.22 fold enrichment (6-mer frequency, TF over GST control); in the test with ELF3, 1.13 fold enrichment (6-mer frequency, TF over GST control); in the test with CRX, 1.12 fold enrichment (6-mer frequency, TF over GST control). In addition, in the test with ETV1, the binding signal was 1.27 fold enrichment (6-mer frequency, TF over GST control).
